Source: PubChem BioAssay (NCATS)
Records with an inconclusive call do not appear. A number with no mark means an inactive call. Calls come from the whole dose curve; as a rule, active = well fitted inhibition curve with a large enough effect; inconclusive = small, poorly fitted or top-dose-only effect; inactive = no such curve, though single readings can be large or run the other way.

These compounds were tested against Retinaldehyde dehydrogenase 3 (Homo sapiens) (UniProt P47895) (assay: qHTS for Inhibitors of the Aldehyde Dehydrogenase Family (ALDH1A3) Primary screen (AID 2061315;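 note: plate controls were DMSO vehicle for no effect and reference inhibitor for full effect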)). Settings: ALDH inhibition qHTS; series mostly up to 56 µM; activity change, negative = inhibition: at the top concentration.

For `N#Cc1ccc(COC[C@H]2O[C@@H](n3c(NCc4ccc(Cl)c(Cl)c4)nc4c(N)ncnc43)[C@H](O)[C@@H]2O)cc1`, the “activity change, negative = inhibition” value was 1.73% [at 28 µM].

Compared with `CCOC(=O)[C@@H](N)Cc1ccc(-c2cc(O[C@H](c3ccc(Cl)cc3-n3ccc(C)n3)C(F)(F)F)nc(N)n2)cc1`, `CCS(=O)c1nc(-c2cccc(OCc3ccccc3)c2)cc(C(F)(F)F)n1` (configuration not stated) is lower in “activity change, negative = inhibition” value: 0.676% for the first, -0.844% for the second.

First: CCc1cc2c(cc1CC)CC(NCC(O)c1ccc(O)c3[nH]c(=O)ccc13)C2 (configuration not stated)
Second: CN(C)CC(=O)Nc1ccc2[nH]c(=O)c3ccccc3c2c1
The “activity change, negative = inhibition” value of the first is higher: 9.16% for the first, -11.8% for the second.

Compared with `COc1ccc(NS(=O)(=O)c2sc3ccc(Cl)cc3c2C)cc1N1CCNCC1`, `C[C@@H](CN1CCC(n2c(=O)[nH]c3cc(Cl)ccc32)CC1)NC(=O)c1ccc2ccccc2c1` is lower in “activity change, negative = inhibition” value: 9.34% for the first, 0.497% for the second.

Going from `NC(=O)c1nc(Nc2ccccc2)sc1NC(=O)C1CCCCC1` to `O=C(c1ccccc1)c1ccc2nc(NC(=O)c3csc(C4CCN(c5ncnc6ccsc56)CC4)n3)[nH]c2c1`, the “activity change, negative = inhibition” value falls from 6.9% to 6.37%.

Compared with `COc1c(Nc2ncc(Cl)c(N[C@H]3[C@@H](C(N)=O)[C@@H]4C=C[C@H]3C4)n2)ccc2c1CC[C@@H](N1CCOCC1)CC2`, `CC(C)[C@@](C)(O)[C@@H]1CN(c2nc(-c3[nH]nc4ncccc34)c(F)cc2Cl)CCN1` is higher in “activity change, negative = inhibition” value: 4.41% for the first, 10.8% for the second.

First: O=C(/C=C\n1cnc(-c2cc(C(F)(F)F)cc(C(F)(F)F)c2)n1)N1CC(F)(F)C1
Second: Cc1ccccc1-c1cc(N2CCN(C)CC2)ncc1N(C)C(=O)C(C)(C)c1cc(C(F)(F)F)cc(C(F)(F)F)c1
The “activity change, negative = inhibition” value of the first is higher: 12.1% for the first, -13.2% for the second.

First: COc1cc(N(C)CCN(C)C)c(N)cc1Nc1nccc(-c2cn(C)c3ccccc23)n1
Second: COc1cc2c(cc1-c1c(C)noc1C)ncc1[nH]c(=O)n(C(C)c3ccccn3)c12 (configuration not stated)
The “activity change, negative = inhibition” value of the first is lower: -9.21% for the first, -0.715% for the second.

First: CC(C)(C(=O)NCC(F)(F)C(F)(F)F)C(=O)NC1C(=O)Nc2ccccc2-c2ccccc21 (configuration not stated)
Second: O=C(NC1CCN(CCCCC2(C(=O)NCC(F)(F)F)c3ccccc3-c3ccccc32)CC1)c1ccccc1-c1ccc(C(F)(F)F)cc1
The “activity change, negative = inhibition” value of the first is lower: -0.141% for the first, 9.62% for the second.

First: NC(=O)C(CCC(F)(F)F)N(Cc1ccc(-c2ncon2)cc1F)S(=O)(=O)c1ccc(Cl)cc1 (configuration not stated)
Second: CC1CCN(C(c2ccc(F)cc2)c2ccc(C(C)C(=O)O)cc2-c2ccc(C(F)(F)F)cc2)CC1 (configuration not stated)
The “activity change, negative = inhibition” value of the first is lower: 2.52% for the first, 7.84% for the second.

Compared with `CC(C)(C)CC(C)(C)c1ccc(OCCOCC[N+](C)(C)Cc2ccccc2)cc1`, `COc1cc(C(=O)O)ccc1NC(=O)C1NC(CC(C)(C)C)C(C#N)(c2ccc(Cl)cc2F)C1c1cccc(Cl)c1F` (configuration not stated) is higher in “activity change, negative = inhibition” value: 2.64% for the first, 4.4% for the second.

Compared with `CCCc1cc(C)[nH]c(=O)c1CNC(=O)c1cc(-c2ccc(N3CCN(C(C)C)CC3)nc2)cc2c1cnn2C(C)C`, `COc1ccc2nc(-c3cc(OC)c(OC)c(OC)c3)cc(C(=O)NCC(=O)Nc3ccc(C(C)=O)cc3)c2c1` is lower in “activity change, negative = inhibition” value: 0.709% for the first, -7.12% for the second.

First: CC[C@H](C)[C@H]1O[C@]2(CC[C@@H]1C)C[C@@H]1C[C@@H](C/C=C(\C)[C@@H](O[C@H]3C[C@H](OC)[C@@H](O[C@H]4C[C@H](OC)[C@@H](O)[C@H](C)O4)[C@H](C)O3)[C@@H](C)/C=C/C=C3\CO[C@@H]4[C@H](O)C(C)=C[C@@H](C(=O)O1)[C@]34O)O2
Second: CC[C@H]1OC(=O)[C@H](C)[C@@H](O[C@H]2C[C@@](C)(OC)[C@@H](O)[C@H](C)O2)[C@H](C)[C@@H](O[C@@H]2O[C@H](C)C[C@H](N(C)C)[C@H]2O)[C@](C)(O)C[C@@H](C)C(=O)[C@H](C)[C@H]2OC(=O)O[C@@]21C
The “activity change, negative = inhibition” value of the first is higher: 10.2% for the first, -1.18% for the second.

Compared with `Fc1ccc(C2CCNC[C@H]2COc2ccc3c(c2)OCO3)cc1` (some centres not stated), `N#Cc1ccc(COc2ccc(-c3cccc4nc(NC(=O)C5CC5)nn34)cc2)cn1` is lower in “activity change, negative = inhibition” value: 23.2% for the first, -2.26% for the second.

Going from `CC(Oc1cc(-n2cnc3ccc(CN4CCN(C)CC4)cc32)sc1C(N)=O)c1ccccc1C(F)(F)F` (configuration not stated) to `CCN(CC)CCN(Cc1ccc(-c2ccc(C(F)(F)F)cc2)cc1)C(=O)Cn1c(SCc2ccc(F)cc2)nc(=O)c2c1CCC2`, the “activity change, negative = inhibition” value rises from 6.54% to 25.8%.

First: COc1cc(/C=C/C(=O)N2CCN(CC(=O)N3CCCC3)CC2)cc(OC)c1OC
Second: CCCSc1nc(N[C@@H]2C[C@H]2c2ccc(F)c(F)c2)c2nnn([C@@H]3C[C@H](OCCO)[C@@H](O)[C@H]3O)c2n1
The “activity change, negative = inhibition” value of the first is lower: -11.6% for the first, -3.2% for the second.

With `CNC1CN(c2ccc3c(=O)c(C(=O)O)cn(-c4nccs4)c3n2)CC1OC` (configuration not stated) the activity change, negative = inhibition was -3.75% [at 11.2 µM].
